Test results reported in PubChem BioAssay (NCATS).
Records with an inconclusive call do not appear. Calls of active or inactive are those of the source. The call rests on the fitted dose curve; in most records, active means well fitted curve in the direction sought with a large enough effect; inconclusive means small, poorly fitted or top-dose-only effect, or another doubt; inactive means no such curve, though single readings can be large; an effect the other way counts as inactive or inconclusive.

Key:
[1] = target: Cellular tumor antigen p53 (Homo sapiens) (UniProt P04637); assay: Primary qHTS for small molecule compounds that upregulate eGFP-tagged delta133p53alpha (in N-terminal) cells. (AID 2060322); details: NCI-H358 eGFP-delta133p53alpha fluorescence, 24 h; activation: hits give high values;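 further: series mostly up to about 56 µM; 0% = DMSO vehicle and 100% = reference activator; nearly all actives have a fitted effect of over 75% in size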
Sequence of Cellular tumor antigen p53 (Homo sapiens) (P04637 whole entry, looked up): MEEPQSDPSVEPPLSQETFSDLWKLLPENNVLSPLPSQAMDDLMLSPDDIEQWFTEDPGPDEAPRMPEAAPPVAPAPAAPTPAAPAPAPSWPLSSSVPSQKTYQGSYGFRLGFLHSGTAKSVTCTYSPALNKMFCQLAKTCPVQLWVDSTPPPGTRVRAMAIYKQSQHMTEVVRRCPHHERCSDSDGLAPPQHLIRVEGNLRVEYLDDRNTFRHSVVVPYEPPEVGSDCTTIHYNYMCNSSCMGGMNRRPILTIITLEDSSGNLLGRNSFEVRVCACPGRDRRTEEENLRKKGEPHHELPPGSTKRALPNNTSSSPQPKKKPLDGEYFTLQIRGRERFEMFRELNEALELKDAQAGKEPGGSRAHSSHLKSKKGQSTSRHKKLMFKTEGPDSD
Outline: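 NCI-H358 cells pre-induced 24 h with 10 ng/ml doxycycline to express N-terminal eGFP-delta133p53alpha, then dosed 24 h at 37C without doxycycline; fixed, Hoechst-stained, GFP intensity by laser scanning cytometry, normalized to DMSO (0%) and 57.5 uM 5-azacytidine (100%).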

[2] = target: Aldehyde dehydrogenase, mitochondrial (Homo sapiens) (UniProt P05091); assay: qHTS for Inhibitors of the Aldehyde Dehydrogenase Family (ALDH2) Primary screen (AID 2061308);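 further: plate controls were vehicle for no effect and reference inhibitor for full effect; nearly all actives have a fitted effect of over 55% in size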
[3] = target: Retinaldehyde dehydrogenase 3 (Homo sapiens) (UniProt P47895); assay: qHTS for Inhibitors of the Aldehyde Dehydrogenase Family (ALDH1A3) Primary screen (AID 2061315);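 further: plate controls were DMSO vehicle for no effect and reference inhibitor for full effect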

C=CC(C)(O)CCC1C(C)(O)CCC2C(C)(C)CCCC21C (centres undefined)
inactive: activation [1] 9.82% | Potency [2] | Potency [3]

CC1(C)CC[C@]2(C(=O)O)CC[C@]3(C)C(=CCC4[C@@]5(C)C[C@@H](O)[C@H](O)C(C)(C)C5CC[C@]43C)[C@@H]2[C@@H]1O (some centres undefined)
inactive: activation [1] -0.893% | Potency [2] | Potency [3]

COc1ccc(C[C@H]2COC(=O)[C@@H]2Cc2ccc(O[C@@H]3O[C@H](CO)[C@@H](O)[C@H](O)[C@H]3O)c(OC)c2)cc1OC
inactive: activation [1] 15.2% | Potency [2] | Potency [3]

CC12CCC3c4ccc(O)cc4CCC3C1CCC2OC1OC(C(=O)O)C(O)C(O)C1O (centres undefined)
inactive: activation [1] -11.7% | Potency [2] | Potency [3]

O=C(O)c1ccc(O)c2ncc(N3CCCN(CCc4cccc5ccccc45)CC3)cc12
inactive: activation [1] 21.2% | Potency [2] | Potency [3]

CC(=O)OCC1(O)CCC2C(COC3OC(CO)C(O)C(O)C3OC(=O)/C=C/c3ccc(O)cc3)=COC(OC(=O)CC(C)C)C21 (centres undefined)
inactive: activation [1] 11.5% | Potency [2] | Potency [3]

C=C(COC(=O)C(O)C(O)CN)C12OC1C1(C)C(=CC2=O)C(O)C(O)CC1C (centres undefined)
inactive: activation [1] -7.63% | Potency [2] | Potency [3]

C=C(C(=O)OC)C1C(O)CC2(C)C(=O)CCC(O)(CO)C2C1O (centres undefined)
inactive: activation [1] -14.3% | Potency [2] | Potency [3]

CC1(C(=O)O)CCCC2(C)C3CCC4CC3(CCC12)CC4=O (centres undefined)
inactive: activation [1] 16.1% | Potency [2] | Potency [3]

c1ccc(N2CCN(CCc3nn[nH]n3)CC2)cc1
inactive: activation [1] -1.43% | Potency [2] | Potency [3]

Nc1nc2c(nc(Sc3ccc(Cl)cc3)n2[C@@H]2O[C@@H]3COP(=O)(O)O[C@H]3[C@H]2O)c(=O)[nH]1
inactive: activation [1] 1% | Potency [2] | Potency [3]

CCC/C=C/C(=O)O[C@H]1CC(C)(C)CC2[C@]13[C@H](O)O[C@@]21CCC2[C@@]4(C)CC[C@H](O[C@@H]5O[C@H](C(=O)O)[C@@H](O)[C@H](O[C@@H]6O[C@H](CO)[C@H](O)[C@H](O)[C@H]6O[C@@H]6O[C@@H](C)[C@H](O)[C@@H](O)[C@H]6O[C@@H]6OC[C@](O)(CO)[C@H]6O)[C@H]5O[C@@H]5O[C@H](CO)[C@H](O)[C@H](O)[C@H]5O)C(C)(C)C4CC[C@@]2(C)[C@]1(C)C[C@H]3OC(C)=O (some centres undefined)
inactive: activation [1] -4.58% | activity change, negative = inhibition [2] 3.01% [at 11.2 µM] | activity change, negative = inhibition [3] 13.9% [at 11.2 µM]

CC(C)=CCc1cc2c(cc1O)OC[C@H]1c3ccc(O)cc3O[C@@H]21
inactive: activation [1] -3.82% | Potency [2] | Potency [3]

Cc1cc2nc(NCCCO)n(CC(=O)c3cc(C(C)(C)C)c(O)c(C(C)(C)C)c3)c2cc1C
inactive: activation [1] 5% | Potency [2] | Potency [3]

CC(=O)OC[C@]12[C@H](OC(C)=O)C(=O)[C@@H]3[C@@H](OC(C)=O)[C@@]14O[C@@]3(C)COC(=O)c1cccnc1[C@@H](C)[C@H](C)C(=O)O[C@@H]([C@H](O)[C@@H]2OC(C)=O)[C@]4(C)O
inactive: activation [1] 6.25% | Potency [2] | Potency [3]

O=C(Nc1ccc(C(O)(C(F)(F)F)C(F)(F)F)cc1)c1ccc(C(F)(F)F)cc1
inactive: activation [1] 0% | Potency [2] | Potency [3]

C/C=C1/[C@H](O[C@@H]2O[C@H](CO)[C@@H](O)[C@H](O)[C@H]2O)OC=C2C(=O)O[C@@H]3C[C@@H](C(C)CO)[C@H](COC(=O)C[C@H]21)[C@H]3C (some centres undefined)
inactive: activation [1] -3.57% | Potency [2] | Potency [3]

CC1CCCCN1S(=O)(=O)c1ccc(N2CCCC2=O)cc1 (centres undefined)
inactive: activation [1] 2.86% | Potency [2] | Potency [3]

O=C(O)/C=C/c1ccc2occc2c1O[C@@H]1O[C@H](CO)[C@@H](O)[C@H](O)[C@H]1O
inactive: activation [1] 8.4% | Potency [2] | Potency [3]

CC1C2=CC(=O)OC2(O)CC2C1C(O)CC1C(C)(CO)CCCC21C (centres undefined)
inactive: activation [1] -9.16% | Potency [2] | Potency [3]

NCCOCCOCCNC(=O)Cc1ccc(Nc2nc(NCc3ccc(F)cc3)nc(NCC3CCCCC3)n2)cc1
inactive: activation [1] 2.33% | Potency [2] | Potency [3]

NC(=O)C(O[C@@H]1O[C@H](CO[C@@H]2O[C@H](CO)[C@@H](O)[C@H](O)[C@H]2O)[C@@H](O)[C@H](O)[C@H]1O)c1ccccc1 (some centres undefined)
inactive: activation [1] -6.11% | Potency [2] | Potency [3]

CC1=C2CC3OC3(C)CCC3OC3(C)CC2OC1=O (centres undefined)
inactive: activation [1] 9.82% | Potency [2] | Potency [3]
